Our source for the outcome and AC50 values is PubChem BioAssay (EPA / NIEHS).

Assay [1] is described as follows: BSK_hDFCGF_SRB: Viability Assessment in the BioMAP Diversity Plus: hDFCGF Assay (AID 2283061).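 Further: cells exposed to compound for 24 h before the read.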 Conditions: primary human foreskin fibroblasts. Put shortly: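 Human foreskin fibroblasts in 96-well plates were treated 24 h. Total protein was measured by 0.1% SRB staining after 10% TCA fixation, read at 560 nm. Data were fitted bidirectionally against DMSO.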
Read-out in assay [2]: TIMP metallopeptidase inhibitor 1 (TIMP1), TIMP1 (gene 7076)
Nature of the assay: BSK_hDFCGF_TIMP1: BioMAP Diversity Plus: hDFCGF Assay for TIMP metallopeptidase inhibitor 1 (TIMP1) Biomarker Activity (AID 2283062). Conditions: primary human foreskin fibroblasts; actives raise or lower the signal. Put shortly:
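Human foreskin fibroblast primary cultures dosed for 24 h; secreted/surface TIMP-1 quantified by ELISA. Bidirectional curve fitting against DMSO baseline; cytotoxicity tracked in parallel cultures by SRB total-protein staining.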

Read-out in assay [3]: Monokine induced gamma interferon (MIG), CXCL9 (gene 4283)
Briefly: BSK_hDFCGF_MIG: BioMAP Diversity Plus: hDFCGF Assay for Monokine induced gamma interferon (MIG) Biomarker Activity (AID 2283063). As to conditions: primary human foreskin fibroblasts; actives raise or lower the signal. Put shortly:
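MIG/CXCL9 measured by ELISA 24 h after dosing primary human skin fibroblasts. Activity fitted in both directions against DMSO controls. Cytotoxicity was checked in parallel cultures by SRB staining read at 560 nm.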

Read-out in assay [4]: Matrix Metallopeptidase 1 (MMP1), MMP1 (gene 4312)
Nature of the assay: BSK_hDFCGF_MMP1: BioMAP Diversity Plus: hDFCGF Assay for Matrix Metallopeptidase 1 (MMP1) Biomarker Activity (AID 2283064). As to conditions: primary human foreskin fibroblasts; actives raise or lower the signal. The gist of the method: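 ELISA read-out of MMP1 from human foreskin fibroblasts (primary skin cells), 24 h post-dose. Gain or loss of signal was fitted bidirectionally versus DMSO negative control; cytotoxicity was checked by SRB in parallel cultures.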

Read-out in assay [5]: Plasminogen activator inhibitor-1 (PAI1), SERPINE1 (gene 5054)
Nature of the assay: BSK_hDFCGF_PAI1: BioMAP Diversity Plus: hDFCGF Assay for Plasminogen activator inhibitor-1 (PAI1) Biomarker Activity (AID 2283066). Conditions: primary human foreskin fibroblasts; actives raise or lower the signal. The gist of the method:
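PAI-1 levels in human dermal foreskin fibroblasts were quantified by ELISA 24 h after dosing, with gain or loss analysed against DMSO. Overt cytotoxicity was checked by sulforhodamine B total-protein staining in parallel cultures.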

Read-out in assay [6]: Intercellular Adhesion Molecule 1 (ICAM1), ICAM1 (gene 3383)
Nature of the assay: BSK_KF3CT_ICAM1: BioMAP Diversity Plus: KF3CT Assay for Intercellular Adhesion Molecule 1 (ICAM1) Biomarker Activity (AID 2283067). Conditions: primary human keratinocytes with fibroblasts; actives raise or lower the signal. The gist of the method:
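Human keratinocyte–foreskin fibroblast co-culture was treated for 24 h. Cell-surface ICAM-1 was quantified by ELISA, fitted bidirectionally relative to DMSO. Cytotoxicity was checked in parallel cultures by SRB total-protein staining.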

Read-out in assay [7]: Interferon-gamma inducible Protein 10 (IP10), CXCL10 (gene 3627)
Nature of the assay: BSK_KF3CT_IP10: BioMAP Diversity Plus: KF3CT Assay for Interferon-gamma inducible Protein 10 (IP10) Biomarker Activity (AID 2283068). As to conditions: primary human keratinocytes with fibroblasts; actives raise or lower the signal. Put shortly: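 KF3CT co-culture (keratinocytes + foreskin fibroblasts), 24 h compound, IP-10 by ELISA; bidirectional fit vs DMSO baseline.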

Assay [8] is described as follows: BSK_KF3CT_SRB: Viability Assessment in the BioMAP Diversity Plus: KF3CT Assay (AID 2283069).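 Further: read 24 h after compound addition.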 As to conditions: primary human keratinocytes with fibroblasts. Put shortly: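 SRB read-out at 560 nm (0.1% stain, TCA-fixed cells) gauges overt cytotoxicity in a human skin keratinocyte–fibroblast co-culture 24 h post-dosing. Signal change was fitted bidirectionally relative to DMSO control.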

Read-out in assay [9]: Interleukin-1 alpha (IL1a), IL1A (gene 3552)
Briefly: BSK_KF3CT_IL1a: BioMAP Diversity Plus: KF3CT Assay for Interleukin-1 alpha (IL1a) Biomarker Activity (AID 2283070). Conditions: primary human keratinocytes with fibroblasts; actives raise or lower the signal. Put shortly:
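Primary skin co-culture (keratinocytes, foreskin fibroblasts), 24 h exposure; ELISA for IL-1a; bidirectional curve fit vs DMSO.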

Read-out in assay [10]: C-C motif chemokine 2 (Homo sapiens) (UniProt P13500)
Nature of the assay: BSK_KF3CT_MCP1: BioMAP Diversity Plus: KF3CT Assay for Monocyte Chemoattractant Protein 1 (MCP1/CCL2) Biomarker Activity (AID 2283073). Conditions: primary human keratinocytes with fibroblasts; actives raise or lower the signal. The gist of the method:
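Human keratinocyte–foreskin fibroblast co-culture; MCP-1 measured by ELISA 24 h after dosing. Bidirectional fit vs DMSO; cytotoxicity tracked by SRB total protein in parallel cultures.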

Read-out in assay [11]: Matrix Metallopeptidase 9 (MMP9), MMP9 (gene 4318)
Briefly: BSK_KF3CT_MMP9: BioMAP Diversity Plus: KF3CT Assay for Matrix Metallopeptidase 9 (MMP9) Biomarker Activity (AID 2283074).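 On AC50: MMP9 protein level quantified by ELISA in the co-culture.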 As to conditions: primary human keratinocytes with fibroblasts; actives raise or lower the signal. Put shortly:
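ELISA read-out of MMP-9 at 24 h post-dosing in a co-culture of human skin keratinocytes and foreskin fibroblasts. Gain or loss of signal was fitted in both directions against DMSO.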

Read-out in assay [12]: urokinase plasminogen activator (uPA), PLAU (gene 5328)
Briefly: BSK_KF3CT_uPA: BioMAP Diversity Plus: KF3CT Assay for urokinase plasminogen activator (uPA) Biomarker Activity (AID 2283075). Conditions: primary human keratinocytes with fibroblasts; actives raise or lower the signal. The gist of the method: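 Skin co-culture (keratinocytes + foreskin fibroblasts), human primary; 24 h post-dose; uPA by ELISA; gain/loss fit vs DMSO baseline.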

Read-out in a further assay: CD40, CD40 (gene 958)
Nature of the assay: BSK_LPS_CD40: BioMAP Diversity Plus: LPS Assay for CD40 Biomarker Activity (AID 2283076). Conditions: primary human HUVEC with PBMC; actives raise or lower the signal. The gist of the method:
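HUVEC plus PBMC co-culture stimulated with LPS; CD40 quantified by ELISA 24 h after compound dosing. Fitting was bidirectional relative to DMSO. SRB staining of parallel cultures flagged overt cytotoxicity.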

Read-out in assay [13]: E-selectin (Homo sapiens) (UniProt P16581)
Nature of the assay: BSK_LPS_Eselectin: BioMAP Diversity Plus: LPS Assay for Eselectin Biomarker Activity (AID 2283077). As to conditions: primary human HUVEC with PBMC; actives raise or lower the signal. Put shortly: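 Human umbilical vein endothelial cells co-cultured with PBMC under LPS stimulation; cell-surface E-selectin measured by ELISA 24 h after dosing. Change in either direction versus DMSO, with SRB total-protein staining in parallel cultures for cytotoxicity.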

Read-out in assay [14]: Interleukin-8 (IL8), CXCL8 (gene 3576)
Briefly: BSK_LPS_IL8: BioMAP Diversity Plus: LPS Assay for Interleukin-8 (IL8) Biomarker Activity (AID 2283078). Conditions: primary human HUVEC with PBMC; actives raise or lower the signal. The gist of the method:
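Human umbilical vein endothelial cells co-cultured with PBMC, LPS-stimulated, exposed to compound for 24 h. IL-8 quantified by ELISA; fitted in both directions against DMSO, with SRB total-protein staining of parallel cultures for cytotoxicity.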

The nature of assay [15]: BSK_LPS_SRB: Viability Assessment in the BioMAP Diversity Plus: LPS Assay (AID 2283079).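 Further: total protein by sulforhodamine B absorbance as a cytotoxicity measure; measured one day after compound addition.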 As to conditions: primary human HUVEC with PBMC. Put shortly:
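Co-culture of human umbilical vein endothelial cells and PBMC, read 24 h after dosing. Total protein by 0.1% SRB staining after 10% TCA fixation, absorbance at 560 nm; bidirectional fit against DMSO.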

Read-out in assay [16]: Interleukin-1 alpha (IL1a), IL1A (gene 3552)
Briefly: BSK_LPS_IL1a: BioMAP Diversity Plus: LPS Assay for Interleukin-1 alpha (IL1a) Biomarker Activity (AID 2283080). Conditions: primary human HUVEC with PBMC; actives raise or lower the signal. The gist of the method:
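Human umbilical vein endothelial cells co-cultured with PBMC and stimulated with LPS; IL-1a measured by ELISA 24 h after dosing. Bidirectional fitting against DMSO; cytotoxicity checked by SRB staining in parallel cultures.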

Read-out in assay [17]: Vascular cell adhesion molecule 1 (VCAM1), VCAM1 (gene 7412)
Nature of the assay: BSK_hDFCGF_VCAM1: BioMAP Diversity Plus: hDFCGF Assay for Vascular cell adhesion molecule 1 (VCAM1) Biomarker Activity (AID 2283065). Conditions: primary human foreskin fibroblasts; actives raise or lower the signal. The gist of the method:
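Human foreskin fibroblast primary cells dosed with chemical, VCAM-1 measured by ELISA at 24 h. Bidirectional curve fitting relative to DMSO as negative control/baseline.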

Read-out in assay [18]: Transforming growth factor beta 1 (TGFb1), TGFB1 (gene 7040)
Briefly: BSK_KF3CT_TGFb1: BioMAP Diversity Plus: KF3CT Assay for Transforming growth factor beta 1 (TGFb1) Biomarker Activity (AID 2283072). As to conditions: primary human keratinocytes with fibroblasts; actives raise or lower the signal. Put shortly: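 ELISA quantifies TGF-b1 at 24 h post-dose in a primary human skin co-culture of keratinocytes and fibroblasts, with gain or loss judged against DMSO. Parallel SRB total-protein staining flags overt cytotoxicity.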

Read-out in assay [19]: TIMP metallopeptidase inhibitor 2 (TIMP2), TIMP2 (gene 7077)
Briefly: BSK_KF3CT_TIMP2: BioMAP Diversity Plus: KF3CT Assay for TIMP metallopeptidase inhibitor 2 (TIMP2) Biomarker Activity (AID 2283071). As to conditions: primary human keratinocytes with fibroblasts; actives raise or lower the signal. Put shortly: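 TIMP-2 measured by ELISA at 24 h in human keratinocyte/fibroblast primary co-cultures exposed to chemicals. Both increases and decreases were fitted against DMSO. Parallel cultures were stained with SRB for total protein as an overt-cytotoxicity check.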

Calls of active or inactive are those of the source. How the source made its calls: active means hit-call score of the fitted dose curve at least 0.9, where 1 is the maximum; inactive means score below 0.9.

Sequence of E-selectin (Homo sapiens) (P16581 whole entry, looked up): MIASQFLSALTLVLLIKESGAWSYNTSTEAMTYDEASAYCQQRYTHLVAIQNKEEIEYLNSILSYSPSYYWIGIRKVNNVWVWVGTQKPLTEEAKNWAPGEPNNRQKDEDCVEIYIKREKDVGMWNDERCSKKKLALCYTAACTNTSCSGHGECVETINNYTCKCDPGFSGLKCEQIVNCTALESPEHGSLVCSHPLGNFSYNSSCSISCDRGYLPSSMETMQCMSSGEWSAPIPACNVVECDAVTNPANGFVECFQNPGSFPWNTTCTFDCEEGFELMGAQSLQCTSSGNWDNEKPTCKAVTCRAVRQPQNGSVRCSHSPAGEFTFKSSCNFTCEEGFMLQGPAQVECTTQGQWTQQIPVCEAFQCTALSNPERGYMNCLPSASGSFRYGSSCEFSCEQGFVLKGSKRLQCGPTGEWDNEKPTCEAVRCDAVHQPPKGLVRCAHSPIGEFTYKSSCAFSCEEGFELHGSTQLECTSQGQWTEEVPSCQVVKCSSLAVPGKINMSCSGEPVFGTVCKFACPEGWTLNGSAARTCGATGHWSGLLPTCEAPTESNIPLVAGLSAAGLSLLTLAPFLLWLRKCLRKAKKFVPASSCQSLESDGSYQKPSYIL

For `COCCOCCOC`, the result in assay [1], in [2], in assay [3], in assay [4], in [5] and in assay [6] was inactive. Besides, the result in [7], in assay [8], in [9], in [10], in assay [11] and in [12] was inactive. The outcome was “inactive” with CD40, CD40 (gene 958); “inactive” in [13]; “inactive” in assay [14]; “inactive” in assay [15]; “inactive” in assay [16].
Take `CCCCCCCCCCCC(=O)OC`: the result in [1], in assay [2], in assay [3], in assay [4], in assay [17] and in [6] was inactive. The result in assay [7], in assay [9], in [18], in assay [10], in [11] and in assay [12] was inactive. The outcome with CD40, CD40 (gene 958) is “inactive”; in [13], “inactive”; in [14], “inactive”; in assay [15], “inactive”; in [16] it was “inactive”.
`C1CCC(SSC2CCCCC2)CC1`: the AC50 in assay [1] was 32.2 µM (active); in [5], 30.8 µM (active); in assay [7], 30 µM (active); in assay [19], 5.11 µM (active); in assay [11], 13.7 µM (active). Also, the result in [2], in assay [3], in [4], in assay [6], in [8] and in [9] was inactive. The outcome in assay [10], in [12], in assay [13], in assay [14], in [15] and in assay [16] was inactive.
On to `C[Si]1(C)O[Si](C)(C)O[Si](C)(C)O[Si](C)(C)O1`, for which the result in assay [1], in assay [2], in assay [3], in assay [4], in assay [5] and in assay [6] was inactive. Further, the result in assay [7], in assay [8], in [9], in assay [19], in [10] and in [11] was inactive. The outcome in assay [12], in assay [13], in assay [14], in assay [15] and in [16] was inactive.
Consider `CCCCCCOCCO`, for which the result in assay [1], in [2], in [3], in [4], in assay [17] and in assay [6] was inactive. The outcome in [7], in assay [9], in assay [19], in assay [18], in assay [10] and in assay [11] was inactive. Moreover, the outcome in [12], in assay [13], in [14], in assay [15] and in [16] was inactive.
As for `Cc1ccccc1Cl`, the result in assay [1], in assay [2], in [3], in assay [4], in assay [17] and in assay [6] was inactive. Also, the result in assay [7], in assay [8], in assay [9], in assay [19], in [10] and in assay [11] was inactive. For the same compound, the outcome in assay [12] was “inactive”; with CD40, CD40 (gene 958), “inactive”; in [13], “inactive”; in assay [14], “inactive”; in assay [15] it was “inactive”; in [16], “inactive”.
For the compound `C=CCc1ccc(O)c(OC)c1`, the result in assay [1], in [2], in assay [3], in [4], in [5] and in assay [6] was inactive. In addition, the result in [7], in assay [8], in assay [9], in [10], in assay [11] and in [12] was inactive. The outcome with CD40, CD40 (gene 958) was “inactive”; in assay [13] it was “inactive”; in assay [14] it was “inactive”; in assay [15], “inactive”; in assay [16] it was “inactive”.

The AC50 is the concentration at which the activity in the assay is half-maximal.
